High-throughput results: PubChem, National Center for Advancing Translational Sciences (NCATS)
In the library only some 8% were active in any assay of this set; here they are far more common.
HT1080NT lethal: kills 2HG-producing HT-1080-NT fibrosarcoma cells. HT-1080-NT fibrosarcoma viability, CellTiter-Glo ATP luminescence, 48 h. Potency, µM (doses to about 46.1 µM), for the others: at the top dose activity, negative = less viability, actives largely listed as cytotoxic. 360,000 compounds, 1.6% hits;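 also: NT is the 2HG producing partner of a matched IDH1 knockdown line; 0% = DMSO-treated cells and -100% = media-only wells without cells; nearly all actives have a fitted effect of over 55% in size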
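750 cells/well, RPMI + 5% FBS; 2 h settle, compound pin-transfer, 48 h at 37 degrees C. CellTiter-Glo 10 min RT, luminescence. Normalized to DMSO and media-only wells.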
KB-V1 cytotox: kills drug-selected multidrug resistant KB-V1 cells; Potency, µM (doses to about 46.1 µM), hits mostly cytotoxic; KB-V1 MDR cells viability, CellTiter-Glo, 72 h; 400,000 compounds, 3.4% hits; also: % is scaled to controls: 0 for no effect and ±100 for the full control effect; nearly all actives have a fitted effect of over 60% in size
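Potencies derive from concentration-effect curves fitted to normalized luminescence (CellTiter-Glo) of KB-V1 cells treated for 72 h at 37 degrees C in phenol-red-free DMEM containing 10% FBS.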
SW480 rerep: inducers of DNA re-replication in SW480 colon cancer cells | 340,000 compounds, 1.8% hits | SW480 DNA re-replication, Hoechst DNA content imaging, 48 h | Potency, µM (highest dose often 46.1 µM), without a hit: at the highest dose re-replication activation, actives largely listed as activators; also: % of control where 0% means no effect; nearly all actives have a fitted effect of over 55% in size
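Image-based read-out: total Hoechst fluorescence of nuclei (405 nm excitation, 500-530 nm emission), with hits raising the fraction of high-intensity nuclei. SW480 colon cells incubated 48 hr with compounds at 37 C.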
KB-3-1 tox: KB-3-1 parental cell cytotoxicity; 400,000 compounds, 1.4% hits; Potency, µM (series often up to 46.1 µM), most hits filed as cytotoxic; KB-3-1 viability, CellTiter-Glo ATP luminescence, 72 h; also: % is scaled to controls: 0 for no effect and ±100 for the full control effect; nearly all actives have a fitted effect of over 60% in size
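72 h, 37 °C compound treatment of KB-3-1 parental cells; CellTiter-Glo added, 10 min, luminescence read. Data corrected against DMSO-only plates and normalized before curve fitting.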
HT1080 IDH1KD tx: toxicity to HT-1080 IDH1 knockdown cells (counter line) | 360,000 compounds, 2% hits | AID 686971 | HT-1080 IDH1 knockdown viability, ATP luminescence, 48 h | Potency, µM (series often up to 46.1 µM), for the others: at the highest dose activity, negative = toxicity, hits mostly cytotoxic;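 also: 0% = DMSO wells and -100% = cell-free medium wells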
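Using the IDH1-knockdown HT-1080 line run in the same batch and compound series as the NT line, viability after 48 h at 37 °C was determined by CellTiter-Glo luminescence and expressed as % activity.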
MCF10A rerep: inducers of DNA re-replication in MCF 10A breast cells | MCF 10A DNA re-replication, Hoechst nuclear intensity, 48 h | Potency, µM (doses to about 46.1 µM), for the others: at the top dose activity, positive = re-replication, actives largely listed as activators | 350,000 compounds, 2.9% hits | AID 624296; also: % of control where 0% means no effect; nearly all actives have a fitted effect of over 50% in size
Active calls of the source: *; i = inactive; ? = inconclusive; / = no result shown; ! = a repeat was not active; [ ] = remark or other dose. Calls follow the shape of the dose curve; as a rule, active = well fitted curve in the direction sought with a large enough effect; inconclusive = small, poorly fitted or top-dose-only effect, or another doubt; inactive = no such curve, though single readings can be large; an effect the other way counts as inactive or inconclusive. Potency is read from the fitted curve at half-maximal effect.

SMILES | HT1080NT lethal | KB-V1 cytotox | SW480 rerep | KB-3-1 tox | HT1080 IDH1KD tx | MCF10A rerep
COc1ccc(SC[C@H](C)CN2CC[C@H](NC(=O)OCc3ccccc3)CCC2=O)cc1 | -0.7% | 11.6µM*! | 0.1% | 14.6µM*! | -14.9% | ?
NC(=O)C1CCN(C(=O)c2cccc(S(=O)(=O)N3CCc4ccccc4C3)c2)CC1 | -6.8% | i | -2.2% | i | 0.3% | -16.9%
CCNc1nc(N)c(C(=O)c2ccc(Cl)s2)s1 | -11.1% | ? | ? | ? | -12.8% | 0.92µM*
Cc1ccc(-c2nnc3ccc(SCC(=O)NCc4ccco4)nn23)cc1 | -15.7%[9.24 µM] | ? | 1.7% | i | -18.5% | 0.4%
COc1ccc(C2=CC(c3ccc(C)cc3)n3nnnc3N2)cc1 (stereo not drawn) | ? | ? | -1.9% | i | ? | 7.3%
CCCc1ccc(C(=O)NNC(=O)c2ccc(Cl)cc2)cc1 | -2.9% | i | -11.8% | i | 7.1% | -6.8%
CCCCCn1c(NC(=O)c2ccco2)c(S(=O)(=O)c2ccc(C)cc2)c2nc3ccccc3nc21 | ? | 18.4µM* | 1.2% | i | ? | 2.3%
CN(Cc1ccccc1)C(=O)c1ccc(NC(=O)Cc2ccc(NC(=O)C3CCN(C(=O)CCc4ccccc4)CC3)cc2)cc1 | -22.5% | i | ? | i | ? | 14.6µM*
O=C(N/N=C/c1cc([N+](=O)[O-])ccc1O)c1cccc(N2CCCC2=O)c1 | ? | i | 9.2µM* | ? | ? | 22.0%
Cn1nc(C(C)(C)C)cc1C(=O)N1CCCCC1c1cc(C(=O)NCc2ccccc2)no1 (stereo not drawn) | -1.8% | 9.2µM* | / | ? | ? | /
O=C(Nc1ccccc1)Nc1ccc(Cl)c([N+](=O)[O-])c1 | 14.2% | ? | ? | ? | -0.1% | 14.6µM*
Cc1ccc(C)c(S(=O)(=O)c2cnc(SCC(=O)Nc3ccc(F)cc3F)[nH]c2=O)c1 | / | i | / | i | / | /
COc1ccc(CC(=O)Nc2ccc(OC)c(NC(=O)c3ccco3)c2)cc1 | -8.7% | i | -1.0% | i | -11.7% | -2.1%
COc1ccc2c(c1)c(=O)c(C(=O)c1ccccc1)cn2CC(=O)Nc1ccc2c(c1)OCO2 | / | i | / | i | / | /
COc1cccc(N(CC(=O)NCCSc2ccc(Cl)cc2)S(C)(=O)=O)c1 | -7.1% | 16.4µM* | 5.0% | i | -2.3% | -0.9%
O=C(NCc1cccc(Cl)c1)C1CCCN(c2ncnc3onc(-c4ccc(F)cc4)c23)C1 (stereo not drawn) | / | i | / | i | / | /
O=C(NCc1ccncc1)C(=O)NCC(c1ccco1)N1CCN(c2ccc(F)cc2)CC1 (stereo not drawn) | -0.9% | 2.59µM* | -34.4% | ? | 2.0% | -1.0%
Cc1ccc2c(c1)c1c(n2CC(O)Cn2c(C)nc3ccccc32)C(=O)CCC1 (stereo not drawn) | 18.5% | i | -25.1% | ? | 8.5% | 2.0%
CCOc1ccc(C(C(=O)NCC2CCCO2)N(CCc2cccc(C)c2)C(=O)c2snc(C(N)=O)c2N)cc1 (stereo not drawn) | ? | 20.6µM* | 14.5% | ? | ? | ?
CC(=O)c1c(C(C)=O)c(C)n(Cc2ccccc2)c1C | 3.9% | 20.6µM* | -7.0% | i | -3.6% | 28.5%
O=C(NCc1cccnc1)C(=O)Nc1nc(C23CC4CC(CC(C4)C2)C3)cs1 | 23.2% | i | ? | i | -10.8% | ?
COc1ccc2c(CC(=O)NCCN3C(=O)S/C(=C\c4cccnc4)C3=O)coc2c1 | 4.0% | i | 0.2% | i | -7.3% | 3.7%
O=C(NCC1CC1(Cl)Cl)Nc1ccc(Cl)c(Cl)c1 (stereo not drawn) | 18.4µM* | ? | ? | ? | 29.1µM* | 18.4µM*
O=C(O)c1ccccc1NC(c1ccccc1)c1ccc2cccnc2c1O (stereo not drawn) | -22.5% | ? | ? | ? | 8.2µM* | ?
O=C(Nc1ccccc1N1CCN(C(=O)c2ccc(Cl)cc2)CC1)c1ccc([N+](=O)[O-])o1 | ? | ? | 16.4µM* | 20.6µM* | ? | ?
SMILES | HT1080NT lethal | KB-V1 cytotox | SW480 rerep | KB-3-1 tox | HT1080 IDH1KD tx | MCF10A rerep
CCOc1ccc(CNC(=O)c2cccn2-c2nnc(N3CCCCC3)s2)cc1OC | / | i | / | i | / | /
CN(C)CCNc1nc2sc3c(c2c(=O)n1CCc1ccccc1)CCCCC3 | -23.9% | 20.6µM* | 18.4µM* | i | ? | ?
Cc1cc(C)c2cccc(NC(=S)NC(=O)c3ccccc3)c2n1 | 2.51µM* | ? | 4.11µM* | i | 2.82µM* | 18.6%
C=C1C(=O)O[C@@H]2[C@@H]1CC/C(C)=C\CC[C@@]1(C)O[C@H]21 | / | / | 6.8% | / | / | 11.9µM*
COc1ccc(/C=C/C(=O)Nc2nc3n(n2)C(c2ccc(F)cc2)C=C(c2ccccc2)N3)cc1 (stereo not drawn) | / | i | / | i | / | /
O=C(Nc1ccc(CN2CCOCC2)cc1)c1ccc(-c2ccc(Cl)cc2Cl)o1 | 14.6µM* | i | ? | i | ? | ?
CCN(Cc1ccccc1)C(=O)c1c(C)oc2ncn(C)c(=O)c12 | / | i | / | i | / | /
CCCCCCCCC1=NCCc2c1[nH]c1ccccc21 | ? | i | ? | i | ? | 11.6µM*
C[C@H](NC(=O)OC(C)(C)C)C(=O)c1ccco1 | / | i | / | i | / | /
COc1cc(C(=O)N/N=C/c2ccc(OC(=O)c3ccccc3)c(OC)c2)ccc1O | 1.2% | i | 20.6µM* | ? | 0.0% | -31.0%
COc1ccc(C)cc1Nc1n[n+](-c2ccccc2)c(-c2ccc(NC(C)=O)cc2)s1 | 2.1% | i | -8.7% | i | -5.0% | -21.2%
CCC1(C)Cc2c(sc3nc(NN)n(C)c(=O)c23)CO1 (stereo not drawn) | ? | ? | ? | i | ? | 20.6µM*
O=C(CCl)Nc1cn(-c2ccccc2)nc1-c1ccccc1 | ? | 20.6µM* | -52.0% | ? | -29.1% | ?
CCc1ccccc1NC(=O)Cn1cc2c(n1)CCC(C)C2 (stereo not drawn) | / | i | / | i | / | /
COc1cccc(-c2nc(NC(C)(C)C)c3ccccc3n2)c1O | ? | 23.1µM* | 0.3% | ? | ? | ?
CN(C)S(=O)(=O)c1ccc(NC(=O)C2CCCN(C(=O)c3ccc(Cl)cc3)C2)cc1 (stereo not drawn) | -3.4% | i | 3.8% | i | -2.5% | 10.1%
